Experimental data published in PubChem BioAssay AID1566 (Sanford-Burnham Center for Chemical Genomics, 2009).
Among all 290,000 compounds or so, about 1,800 (0.62%) were called active. For the sample, actives were picked, then their nearest neighbours and some compounds at random. Unmarked numbers belong to inactive results. Rule as the data show it: active = inhibition above about 50%; inactive = the rest.

Assay: NOD2 signaling inhibitors, cell-based, luminescence, uHTS, HEK293 (AID 1566)
Details: HEK293 NOD2/NF-kB luciferase reporter, at 4 µM, hits give high values

Structure (SMILES)	inhibition
Cc1c(=O)n(OCc2ccccn2)c2ccccc2[n+]1[O-]	9.3%
CCS(=O)(=O)N1CCN=C1SCc1cccc(F)c1	8.5%
O=C(O)c1ccccc1C(=O)Nc1ccc(Oc2ccccc2)cc1	7.7%
O=C(NC1=C(Nc2ccc(F)cc2)C(=O)c2ccccc2C1=O)c1ccc(Cl)cc1	-10.9%
N[C@@H](CO)c1nnc([C@H](CC(=O)O)NC(=O)C2CCNCC2)o1	-3.6%
O=C(NC1=C(Nc2ccc(Cl)cc2)C(=O)c2ccccc2C1=O)c1ccccc1	24.3%
Cc1cccc(/C=N\NC(=O)c2ccccc2-n2cccc2)c1	-1.5%
CCOC(=O)N1CCN(Cc2cc(Cl)c3cccnc3c2O)CC1	11.2%
O=C(N/N=C/c1cccc2ccccc12)c1cc(C2CC2)[nH]n1	10.5%
COc1cc(NCc2ccccc2O)c2ncccc2c1	-106%
CCOC(=O)C1CCN(c2ncnc3c2cnn3-c2ccc(Cl)cc2)CC1	57.5% (active)
O=C(Nc1ccccc1)Nc1cccc(C(F)(F)F)c1	-38.6%
O=C(Nc1nc2ccc(F)cc2s1)c1cccs1	-118%
COc1ccccc1NC(=O)CSC1=NC(=O)C(Cc2ccccc2)C(=O)N1 (stereo unspecified)	-3%
O=C(O)c1ccccc1C(=O)c1ccc(-c2ccccc2)cc1	64.3% (active)
Cc1c(-c2nc(-c3ccc(C(F)(F)F)cc3)no2)n(C)oc1=O	-51.2%
CCn1c(=O)c(C(=O)Nc2ccccc2S(N)(=O)=O)c(O)c2ccccc21	-12.7%
Cc1csc(NC(=O)CSc2nnc(NC(=O)COc3ccc(Cl)cc3)s2)n1	-17.3%
O=C(NC1CCCC1)C(NS(=O)(=O)c1cccc2nsnc12)c1ccccc1 (stereo unspecified)	15.9%
C(=N\Nc1nc2ccccc2[nH]1)/c1ccc2c(c1)OCCO2	-126%
NS(=O)(=O)c1ccc(CCNc2ncnc3sccc23)cc1	34.1%
COc1ccc(NC(=O)COC(=O)C2CC(=O)N(c3ccc(OC(C)C)cc3)C2)cc1 (stereo unspecified)	6.7%
COc1ccccc1C(=O)Nc1ccc(C(=O)O)cc1	-1.4%
CSc1ccc(C2N=C(c3ccccc3)NO2)cc1 (stereo unspecified)	-83.4%

Structure (SMILES)	inhibition
C#CC(=O)N(c1cc(OC)ccc1OC)C(C(=O)NC1CCCC1)c1cccs1 (stereo unspecified)	17%
O=C(CNc1ccccc1)N/N=C/c1ccc([N+](=O)[O-])o1	46.1%
COC(=O)C(Cc1ccc(O)cc1)NC(=O)C(C)NC(=O)c1ccc(C(C)(C)C)cc1 (stereo unspecified)	-9.1%
COC(=O)c1ncn(C2OC(COC(C)=O)C(OC(C)=O)C2OC(C)=O)n1 (stereo unspecified)	18.8%
O=C(Cc1ccc([N+](=O)[O-])cc1)N/N=C/c1ccc([N+](=O)[O-])o1	33.1%
O=C(Oc1c(Cl)cc(Cl)c2cccnc12)c1cccc([N+](=O)[O-])c1	96.1% (active)
Cc1cc(C(=O)NCC2COc3ccccc3O2)c2ccccc2n1 (stereo unspecified)	17.7%
COc1cc(C(=O)Nc2ccccc2N2CCOCC2)ccc1OCc1c(C)noc1C	1.5%
O=C(COc1ccccc1)Nc1ccccc1NS(=O)(=O)c1cccs1	11.6%
CCC(=O)c1ccc(O)c(CC=C(C)C)c1	54.6% (active)
COc1ccc(/C(N)=N/OC(=O)c2cccc([N+](=O)[O-])c2C)cc1OC	-8.3%
CCN(CC)C(=O)c1ccc2c(=O)n(CCOC)c(=S)[nH]c2c1	17.5%
Cn1c(=O)n(CC(=O)O)c(=O)c2c1nc1n2CCCN1CCc1ccccc1	4.6%
Cc1ccccc1NC(=S)NNc1ncc(C(F)(F)F)cc1Cl	4.9%
Cc1oc(-c2ccc(Cl)cc2)nc1CN1CCCC(C(=O)N2CCN(C(=O)c3ccco3)CC2)C1 (stereo unspecified)	50% (active)
Cc1n(Cc2ccccc2)c2ccccc2[n+]1Cc1ccccc1	22%
CCOc1ccc(N2C(N)=NC(N)=NC2(C)C)cc1	-5.6%
Cc1cc(NC(=O)CSc2nc3ccccc3c(=O)n2Cc2ccccc2)no1	9.6%
O=S(=O)(Nc1cc(Sc2cccc3cccnc23)c(O)c2ccccc12)c1ccc(F)cc1	-2.1%
CC(C)NC(=O)NC(=O)COC(=O)c1c2c(nc3ccccc13)CCC2	51.1% (active)
Nc1nonc1C(=O)N/N=C/c1ccc(-c2cccc([N+](=O)[O-])c2)o1	19.7%
Cc1cccc(-n2ncc3c(NC4CCCCC4)ncnc32)c1	7.4%
Cc1cc(C)c2c(N)c(C(=O)NN)sc2n1	0.7%
Cc1cc(OCC(=O)Nc2ccncc2)ccc1Br	38.2%

Structure (SMILES)	inhibition
CN(C(=O)c1cnc(N2CCN(c3ncccn3)CC2)c2ccccc12)c1ccc(Cl)cc1	15.1%
COc1ccc(-c2ccc3ccccc3n2)cc1	-226%
O=C(CNC(=S)N(CCCN1CCOCC1)Cc1cccs1)N1CCCCCC1	-0.9%
Cc1oc(-c2ccc(Cl)cc2)nc1CS(=O)CC(=O)NCCCN1CCOCC1 (stereo unspecified)	16.6%
O=C(CC(Nc1ccc(Cl)cc1Cl)C(=O)O)c1ccccc1 (stereo unspecified)	61.2% (active)
COc1ccc(/C=C(\NC(=O)c2ccc(OC)cc2)C(=O)N2CCCCC2)cc1	-9.7%
CCn1c(C)c2c(C)nnc(C)c2c1C	8.3%
Cc1ccc(S(=O)(=O)N2CCN(CC(=O)Nc3ccc([N+](=O)[O-])cc3)CC2)cc1C	-86.3%
CN1C/C(=C/c2cccnc2)C(=O)/C(=C/c2cccnc2)C1	10.1%
CC(C)=CCOc1ccc2c(C)c(CC(=O)N3C[C@H]4C[C@@H](C3)c3cccc(=O)n3C4)c(=O)oc2c1C	15.8%
CNC(=S)N/N=C/c1c(C)c(C(=O)c2ccc(F)cc2)n2ccccc12	25.2%
COc1ccc(NC(=O)c2cc([N+](=O)[O-])ccc2O)cc1	70.6% (active)
CCC(CC)N1CCN(S(=O)(=O)c2ccc(OC)cc2)CC1	-0.3%
O=C(CCl)N(c1ccccc1)C1CCS(=O)(=O)C1 (stereo unspecified)	1.5%
C=CCn1c(-c2cccn(Cc3ccccc3)c2=O)n[nH]c1=S	15.3%
COC(=O)c1c(NC(=O)c2ccc(OC(C)C)cc2)sc2c1CC(C)(C)NC2(C)C	7.3%
COc1ccc(/C=C/C(=O)Nc2ccccc2C(F)(F)F)cc1	-25.4%
Cc1[nH]c2ccccc2c1-c1nc2ccccc2[nH]c1=O	4.1%
CC(OC(=O)C1CCN(S(=O)(=O)c2ccc(Cl)cc2)CC1)C(=O)N1CCc2ccccc21 (stereo unspecified)	-4.3%
CCCCCCCC(=O)NC(Nc1ccc(S(N)(=O)=O)cc1)C(Cl)(Cl)Cl (stereo unspecified)	22.9%
OCCN(CCO)CC(O)COc1ccc(C23CC4CC(CC(C4)C2)C3)cc1 (stereo unspecified)	51.5% (active)
COc1ccc(Oc2nnc(-c3ccc(C)cc3)c3ccccc23)cc1	14.9%
COc1ccccc1NC1=C(C)C(=O)CC1	5.8%
CCOc1ccccc1NC(=S)N(CCN(C)C)C(C)c1ccncc1 (stereo unspecified)	-15.1%

Structure (SMILES)	inhibition
O=[N+]([O-])c1cc(Cc2ccccc2)cc(C=Nc2ccc(N3CCOCC3)cc2)c1O	11.1%
O=C(CSc1nc2ccccc2s1)CSc1nc2ccccc2s1	4.4%
O=C(NCCCNc1ccnc2cc(Cl)ccc12)c1ccccc1F	28.3%
O=C(c1ccc(Cl)cc1)n1c(NCc2ccccc2)n[nH]c1=S	-38.1%
O=C1c2ccccc2-n2c1nc1ccccc1c2=O	26.3%
CCCc1cc(=O)n2nc(N3CCC(C(=O)N4CCN(c5ccc(OC)cc5)CC4)CC3)sc2n1	62.2% (active)
CC(=O)Oc1ccc(OC(C)=O)c2c1CC(C)=C(C)C2	33.6%
COc1ccc(S(=O)(=O)N2CCC(N3CCN(c4ccccc4)CC3)CC2)cc1	16.7%
O=C(NCCNc1ccc(Cl)cc1[N+](=O)[O-])c1ccccc1F	-16.6%
Cc1ccc2nc(NC(=O)c3ccccc3F)sc2c1	-152%
COc1cc2ncnc(NCc3ccccc3)c2cc1OC	-17.4%
CC1CCN(C(=S)c2cn(Cc3ccccc3F)c3ccccc23)CC1	10.5%
Cc1c(/C(O)=C2/C(=O)C(=O)N(CCN3CCOCC3)C2c2ccccn2)cnn1-c1ccccc1 (stereo unspecified)	56.8% (active)
COc1ccc(CN(C)S(=O)(=O)c2nnc(NC(=O)c3cccc(F)c3)s2)cc1OC	44.4%
CCCN(CCC)c1ncnc2c1cnn2-c1ccc(OC)cc1	-123%
N#Cc1c(-c2ccccc2)cc(-c2ccccc2)nc1SCc1nnc(-c2ccccc2)o1	15.7%
CC1Cc2ccccc2N1c1ncnc(N)c1[N+](=O)[O-] (stereo unspecified)	82.8% (active)
CCOCC(=O)Nc1cccc(Br)c1	-5.5%
Cc1cc2c(c(=O)o1)C(C(C)C)C(C#N)=C(N)O2 (stereo unspecified)	6.9%
Cc1ccc2nc(C)c(CN3CCN(c4ccc([N+](=O)[O-])cc4Cl)CC3)n2c1	52.7% (active)
CC(O)c1cccc(NC(=O)CCC(=O)O)c1 (stereo unspecified)	0.6%
Cc1ccccc1-n1c(C)cc(/C=N/Nc2ccc([N+](=O)[O-])cn2)c1C	-29.9%
O=C(O)Cc1sc(NCCc2ccccc2)nc1-c1ccc(F)cc1	-6.1%
COc1ccccc1C1=NC(c2ccc(F)cc2)N=C1C (stereo unspecified)	-33.6%
